Assay results taken from PubChem BioAssay AID1159580 (chemical genetic matrix, 2015).
Out of some 5,500 compounds screened, about 2,000 (36%) were called active. Roughly 18% stayed inconclusive and do not appear here. Rule as the data show it: active = normalized growth mostly below about 0.91 (no sharp cut-off); inconclusive = no clear call, values can overlap the other calls; inactive = mostly above about 0.92. The list shows a part of the results.

Assay: chemical genetic growth profiling, strain panel (AID 1159580);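 also: tested at 20 µM; growth read once vehicle control cultures reached saturation at 30 °C; 1 = growth at the plate median or of vehicle wells; lower values mean less growth of the strain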
Conditions: growth OD
[1] = S. cerevisiae deletion strains, locus YAL013W, strain DEP1, stronger effect = lower value
[2] = S. cerevisiae deletion strains, locus YAL040C, strain CLN3, stronger effect = lower value
[3] = S. cerevisiae deletion strains, locus YCL061C, strain MRC1 (second series), stronger effect = lower value
[4] = S. cerevisiae deletion strains, locus YDR363W, strain ESC2, stronger effect = lower value
[5] = S. cerevisiae deletion strains, locus YER002W, strain NOP16, stronger effect = lower value
[6] = S. cerevisiae deletion strains, locus YJR075W, strain HOC1, stronger effect = lower value
[7] = S. cerevisiae deletion strains, locus YMR263W, strain SAP30, stronger effect = lower value
[8] = S. cerevisiae deletion strains, locus YMR307W, strain GAS1, stronger effect = lower value
[9] = S. cerevisiae deletion strains, locus YNL153C, strain GIM3, stronger effect = lower value
[10] = S. cerevisiae deletion strains, locus YNL175C, strain NOP13, stronger effect = lower value
[11] = S. cerevisiae deletion strains, locus YNL197C, strain WHI3, stronger effect = lower value
[12] = S. cerevisiae deletion strains, locus YNL224C, strain SQS1, stronger effect = lower value
[13] = S. cerevisiae deletion strains, locus YNL322C, strain KRE1, stronger effect = lower value
[14] = S. cerevisiae deletion strains, locus YOR083W, strain WHI5 (second series), stronger effect = lower value
[15] = S. cerevisiae deletion strains, locus YPL055C, strain LGE1, stronger effect = lower value
[16] = S. cerevisiae deletion strains, locus YBR229C, strain ROT2, stronger effect = lower value
[17] = S. cerevisiae deletion strains, locus YDL101C, strain DUN1, stronger effect = lower value
[18] = S. cerevisiae deletion strains, locus YDR150W, strain NUM1, stronger effect = lower value
[19] = S. cerevisiae deletion strains, locus YEL061C, strain CIN8, stronger effect = lower value
[20] = S. cerevisiae deletion strains, locus YGR078C, strain PAC10, stronger effect = lower value
[21] = S. cerevisiae deletion strains, locus YHR030C, strain SLT2, stronger effect = lower value
[22] = S. cerevisiae deletion strains, locus YHR087W, strain rtc3, stronger effect = lower value
[23] = S. cerevisiae deletion strains, locus YJL187C, strain SWE1, stronger effect = lower value
[24] = S. cerevisiae deletion strains, locus YJR043C, strain POL32, stronger effect = lower value
[25] = S. cerevisiae deletion strains, locus YLR039C, strain RIC1, stronger effect = lower value
[26] = S. cerevisiae deletion strains, locus YLR058C, strain SHM2 (second series), stronger effect = lower value
[27] = S. cerevisiae deletion strains, locus YLR085C, strain ARP6, stronger effect = lower value
[28] = S. cerevisiae deletion strains, locus YLR262C, strain YPT6, stronger effect = lower value
[29] = S. cerevisiae deletion strains, locus YML094W, strain GIM5, stronger effect = lower value
[30] = S. cerevisiae deletion strains, locus YMR219W, strain ESC1, stronger effect = lower value
[31] = S. cerevisiae deletion strains, locus YNL298W, strain CLA4 (second series), stronger effect = lower value
[32] = S. cerevisiae deletion strains, locus YNR030W, strain Alg12, stronger effect = lower value
[33] = S. cerevisiae deletion strains, locus YOL006C, strain TOP1, stronger effect = lower value
[34] = S. cerevisiae deletion strains, locus YPL241C, strain CIN2, stronger effect = lower value
[35] = S. cerevisiae deletion strains, locus YPR135W, strain CTF4, stronger effect = lower value
[36] = S. cerevisiae strains, strain wild type, stronger effect = lower value

Measured: normalized growth

C[C@@H](NC(=O)/C(C#N)=C/c1ccc(O)c(O)c1)c1ccccc1
inactive: [1] 0.997 | [2] 0.993 | [3] 0.983 | [4] 1.01 | [5] 0.998 | [6] 0.963 | [7] 1 | [8] 1.01 | [9] 0.978 | [10] 1 | [11] 1 | [12] 1.01 | [13] 1.01 | [14] 1.01 | [15] 0.932

CCCc1cc(=O)oc2cc(OCC(=O)OCC)ccc12
inactive: [1] 0.997 | [16] 0.971 | [17] 0.945 | [18] 0.986 | [19] 0.963 | [20] 0.985 | [21] 0.759 | [22] 0.963 | [23] 0.991 | [24] 1 | [6] 0.972 | S. cerevisiae deletion strains, locus YKL190W, strain CNB1, stronger effect = lower value 0.995 | [25] 0.925 | [26] 0.991 | [27] 0.913 | [28] 0.958 | [29] 0.883 | [30] 0.987 | [7] 1.03 | [9] 0.98 | [31] 0.961 | [13] 0.995 | [32] 0.965 | [33] 0.864 | [15] 0.922 | [34] 1.04 | [35] 0.82 | [36] 0.99

CCCc1cc(=O)oc2c1c(C)nn2-c1ccccc1
inactive: [16] 0.94 | [17] 0.954 | S. cerevisiae deletion strains, locus YDL134C, strain PPH21, stronger effect = lower value 0.938 | [18] 0.978 | [20] 0.935 | [24] 0.998 | [29] 0.921 | [7] 0.956 | [13] 0.944
active: [1] 0.932 | [19] 0.885 | [21] 0.432 | [22] 0.862 | [6] 0.869 | [25] 0.786 | [26] 0.923 | [27] 0.539 | [28] 0.744 | [30] 0.938 | [9] 0.864 | [31] 0.839 | [32] 0.875 | [33] 0.599 | [15] 0.799 | [34] 0.782 | [35] 0.552

Cc1nn(-c2cccc(Cl)c2)c2oc(=O)cc(C(F)(F)F)c12
active: S. cerevisiae deletion strains, locus YDL214C, strain PRR2, stronger effect = lower value 0.609 | S. cerevisiae deletion strains, locus YDR477W, strain SNF1, stronger effect = lower value 0.566 | S. cerevisiae deletion strains, locus YER123W, strain YCK3, stronger effect = lower value 0.342 | S. cerevisiae deletion strains, locus YER133W, strain GLC7, stronger effect = lower value 0.48 | S. cerevisiae deletion strains, locus YFR019W, strain FAB1, stronger effect = lower value 0.572 | S. cerevisiae deletion strains, locus YGR040W, strain KSS1, stronger effect = lower value 0.654 | S. cerevisiae deletion strains, locus YGR052W, strain FMP48, stronger effect = lower value 0.538 | S. cerevisiae deletion strains, locus YGR092W, strain DBF2, stronger effect = lower value 0.367 | [21] 0.154 | S. cerevisiae deletion strains, locus YHR079C, strain IRE1, stronger effect = lower value 0.231 | S. cerevisiae deletion strains, locus YHR082C, strain KSP1, stronger effect = lower value 0.508 | S. cerevisiae deletion strains, locus YJL095W, strain BCK1, stronger effect = lower value 0.359 | S. cerevisiae deletion strains, locus YJL157C, strain FAR1, stronger effect = lower value 0.467 | S. cerevisiae deletion strains, locus YJR066W, strain TOR1 (second series), stronger effect = lower value 0.552 | S. cerevisiae deletion strains, locus YJR066W, strain TOR1, stronger effect = lower value 0.343 | S. cerevisiae deletion strains, locus YKL048C, strain ELM1, stronger effect = lower value 0.753 | S. cerevisiae deletion strains, locus YKL067W, strain YNK1, stronger effect = lower value 0.705 | S. cerevisiae deletion strains, locus YKL203C, strain TOR2, stronger effect = lower value 0.614 | S. cerevisiae deletion strains, locus YLR113W, strain HOG1, stronger effect = lower value 0.35 | S. cerevisiae deletion strains, locus YLR133W, strain CKI1, stronger effect = lower value 0.545 | S. cerevisiae deletion strains, locus YLR403W, strain SFP1, stronger effect = lower value 0.393 | S. cerevisiae deletion strains, locus YML070W, strain DAK1, stronger effect = lower value 0.515 | S. cerevisiae deletion strains, locus YNL020C, strain ARK1, stronger effect = lower value 0.574 | S. cerevisiae deletion strains, locus YNL183C, strain NPR1, stronger effect = lower value 0.464 | S. cerevisiae deletion strains, locus YNL307C, strain MCK1 (second series), stronger effect = lower value 0.536 | S. cerevisiae deletion strains, locus YOL136C, strain PFK27, stronger effect = lower value 0.342 | S. cerevisiae deletion strains, locus YOR119C, strain RIO1, stronger effect = lower value 0.544 | S. cerevisiae deletion strains, locus YOR231W, strain MKK1, stronger effect = lower value 0.501 | S. cerevisiae deletion strains, locus YPL031C, strain PHO85, stronger effect = lower value 0.535 | S. cerevisiae deletion strains, locus YPL153C, strain RAD53, stronger effect = lower value 0.6 | S. cerevisiae deletion strains, locus YPL204W, strain HRR25, stronger effect = lower value 0.469 | S. cerevisiae deletion strains, locus YPL256C, strain CLN2, stronger effect = lower value 0.201
inactive: S. cerevisiae deletion strains, locus YAR019C, strain CDC15, stronger effect = lower value 0.977 | S. cerevisiae deletion strains, locus YBL105C, strain PKC1, stronger effect = lower value 0.966 | S. cerevisiae deletion strains, locus YBR135W, strain CKS1, stronger effect = lower value 0.975 | S. cerevisiae deletion strains, locus YBR136W, strain MEC1, stronger effect = lower value 0.974 | S. cerevisiae deletion strains, locus YBR160W, strain CDC28, stronger effect = lower value 0.974 | S. cerevisiae deletion strains, locus YDL017W, strain CDC7, stronger effect = lower value 0.968 | S. cerevisiae deletion strains, locus YDL028C, strain MPS1, stronger effect = lower value 0.979 | [17] 0.961 | S. cerevisiae deletion strains, locus YDL108W, strain KIN28, stronger effect = lower value 0.968 | S. cerevisiae deletion strains, locus YDL132W, strain cdc53, stronger effect = lower value 0.972 | S. cerevisiae deletion strains, locus YDR052C, strain DBF4, stronger effect = lower value 0.96 | S. cerevisiae deletion strains, locus YDR054C, strain cdc34, stronger effect = lower value 0.973 | S. cerevisiae deletion strains, locus YDR226W, strain ADK1, stronger effect = lower value 0.962 | S. cerevisiae deletion strains, locus YFL009W, strain cdc4, stronger effect = lower value 0.964 | S. cerevisiae deletion strains, locus YFL029C, strain CAK1, stronger effect = lower value 0.976 | S. cerevisiae deletion strains, locus YFR003C, strain YPI1, stronger effect = lower value 0.966 | S. cerevisiae deletion strains, locus YFR028C, strain CDC14, stronger effect = lower value 0.971 | S. cerevisiae deletion strains, locus YHR205W, strain SCH9, stronger effect = lower value 0.615 | S. cerevisiae deletion strains, locus YIL147C, strain SLN1, stronger effect = lower value 0.976 | S. cerevisiae deletion strains, locus YJL128C, strain PBS2, stronger effect = lower value 0.95 | S. cerevisiae deletion strains, locus YJR016C, strain ILV3, stronger effect = lower value 0.976 | S. cerevisiae deletion strains, locus YKL101W, strain HSL1, stronger effect = lower value 0.776 | S. cerevisiae deletion strains, locus YKL193C, strain SDS22, stronger effect = lower value 0.975 | S. cerevisiae deletion strains, locus YMR001C, strain CDC5, stronger effect = lower value 0.962 | S. cerevisiae deletion strains, locus YMR205C, strain PFK2 (second series), stronger effect = lower value 0.78 | S. cerevisiae deletion strains, locus YMR277W, strain FCP1, stronger effect = lower value 0.98 | S. cerevisiae deletion strains, locus YNL006W, strain LST8, stronger effect = lower value 0.977 | S. cerevisiae deletion strains, locus YNL161W, strain CBK1, stronger effect = lower value 0.968 | S. cerevisiae deletion strains, locus YNL207W, strain RIO2, stronger effect = lower value 0.963 | S. cerevisiae deletion strains, locus YNL222W, strain SSU72, stronger effect = lower value 0.975 | S. cerevisiae deletion strains, locus YOL078W, strain AVO1, stronger effect = lower value 0.97 | S. cerevisiae deletion strains, locus YOR061W, strain CKA2, stronger effect = lower value 0.681 | S. cerevisiae deletion strains, locus YOR329C, strain SCD5, stronger effect = lower value 0.964 | S. cerevisiae deletion strains, locus YPL209C, strain IPL1, stronger effect = lower value 0.972 | S. cerevisiae deletion strains, locus YPR025C, strain CCL1, stronger effect = lower value 0.968 | S. cerevisiae deletion strains, locus YPR106W, strain ISR1, stronger effect = lower value 0.979 | S. cerevisiae deletion strains, locus YPR111W, strain DBF20, stronger effect = lower value 0.96 | S. cerevisiae deletion strains, strain NNK1, stronger effect = lower value 0.978 | S. cerevisiae deletion strains, strain TSCII, stronger effect = lower value 0.967

O=C(O)C1C2CCC1C(O)C2 (stereo unspecified)
inactive: [1] 0.99 | [16] 1.02 | [17] 0.981 | [18] 1 | [19] 1.02 | [20] 0.998 | [21] 0.98 | [22] 0.99 | [23] 1.02 | [24] 1 | [6] 1.02 | [25] 0.967 | [26] 1.02 | [27] 1.03 | [28] 0.968 | [29] 1.01 | [30] 0.998 | [7] 0.998 | [8] 1.01 | [9] 0.976 | [31] 1 | [13] 1 | [32] 1.01 | [33] 0.972 | [15] 1.03 | [34] 0.997 | [35] 0.979 | [36] 0.967

NC(=O)c1ncn(C2OC(CO)C(O)C2O)c1O (stereo unspecified)
inactive: [1] 1.01 | [2] 1.01 | [3] 1.01 | [4] 1.01 | [5] 1 | S. cerevisiae deletion strains, locus YNL128W, strain TEP1, stronger effect = lower value 0.998 | [9] 1.02 | [10] 1 | [11] 1.01 | [12] 1 | [14] 1.02

Cc1onc(-c2c(Cl)cccc2Cl)c1NC(=O)O/N=C\c1ccc(N(C)C)cc1
active: [1] 0.807 | [18] 0.693 | [19] 0.338 | [20] 0.861 | [21] 0.12 | [24] 0.769 | [27] 0.0906 | [29] 0.152 | [7] 0.78 | [9] 0.907 | [31] 0.266 | [32] 0.357 | [33] 0.25 | [15] 0.624 | [34] 0.44
inactive: [16] 0.975 | S. cerevisiae deletion strains, locus YCL061C, strain MRC1, stronger effect = lower value 0.994 | [17] 0.978 | [22] 1.02 | [6] 1.04 | [25] 0.865 | [26] 0.992 | [28] 0.956 | [30] 1.02 | [13] 0.962 | [35] 0.698 | [36] 0.956
